Laboratory results from PubChem BioAssay (Tox21).
Records with an inconclusive call do not appear. The source made the active and inactive calls. Unless noted, calls follow the shape of the full dose curve.

Legend:
[1] = qHTS assay to identify small molecule antagonists of the vitamin D receptor (VDR) signaling pathway - cell viability counter screen (AID 743225; active = well fitted curve in the direction sought with a large enough effect in the repeat runs; an effect the other way counts as inactive or inconclusive; also: % is scaled to controls: 0 for no effect and ±100 for the full control effect; nearly all actives have a fitted effect of over 50% in size)
Summary of the method: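 Read-out: CellTiter-Glo luminescence measured 30 min after reagent addition at room temperature. Cells were VDR-bla HEK 293T exposed 16 h at 37C, 5% CO2, to compound with 3 nM final calcitriol agonist.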

[2] = qHTS assay to identify small molecule agonists of the NFkB signaling pathway - cell viability counter screen (AID 1159515); also: series mostly up to about 61 µM; % is scaled to controls: 0 for no effect and ±100 for the full control effect; nearly all actives have a fitted effect of over 55% in size
Summary of the method: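 Cells are seeded (2,000 NFkB-bla ME-180 per well), rested overnight, and dosed with DMSO-dissolved compounds for 5 hr at 37 C. Viability is then read by CellTiter-Glo luminescence after 30 min at room temperature.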

[3] = qHTS assay to identify small molecule agonists of the endoplasmic reticulum stress response signaling pathway (AID 1159516; active = well fitted activation curve with a large enough effect in the signal ratio in the repeat runs, not every such curve was filed as active; the % refers to the signal ratio; also: % is scaled to controls: 0 for no effect and ±100 for the full control effect)
Summary of the method: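 Cells are seeded at 1,500 per well and incubated overnight. Compounds in DMSO are added for 5 hr at 37 C, then beta-lactamase FRET substrate for 2 hr at room temperature, and fluorescence at 460 and 530 nm is measured.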

[4] = qHTS assay to identify small molecule agonists of the endoplasmic reticulum stress response signaling pathway - cell viability counter screen (AID 1159517);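 also: HeLa cells carrying an ER stress response element beta-lactamase reporter; series mostly up to about 61 µM; % is scaled to controls: 0 for no effect and ±100 for the full control effect; nearly all actives have a fitted effect of over 50% in size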
Summary of the method: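 Steps: seed 1,500 ESRE-bla HeLa cells per well; incubate overnight at 37 C, 5% CO2; add compounds in DMSO for 5 hr; run FRET substrate 2 hr RT; add CellTiter-Glo, wait 30 min, read luminescence.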

[5] = qHTS assay to identify small molecule antagonists of the retinoid-related orphan receptor gamma (ROR-gamma) signaling pathway - cell viability counter screen (AID 1159520; active = well fitted curve in the direction sought with a large enough effect in the repeat runs; an effect the other way counts as inactive or inconclusive; also: % is scaled to controls: 0 for no effect and ±100 for the full control effect; nearly all actives have a fitted effect of over 50% in size)
Summary of the method: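 Tet-on ROR gamma CHO cells were given compounds for 2 hr, then doxycycline hyclate at 1 uM final, and incubated 16 hr at 37 C. Viability was measured as ATP content by CellTiter-Glo luminescence.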

[6] = target: Nuclear receptor ROR-gamma (Homo sapiens) (UniProt P51449); experiment: qHTS assay to identify small molecule antagonists of the retinoid-related orphan receptor gamma (ROR-gamma) signaling pathway (AID 1159521; active = well fitted curve in the direction sought with a large enough effect in the repeat runs; an effect the other way counts as inactive or inconclusive;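 also: CHO cells with doxycycline inducible ROR-gamma driving an RORE luciferase reporter; top concentration of the series differs between compounds; % is scaled to controls: 0 for no effect and ±100 for the full control effect; nearly all actives have a fitted effect of over 50% in size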)
Summary of the method: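 CHO Tet-on RORγ, RORE-luc reporter. Cpd 2 h pre-incubation, then dox hyclate 1 uM final, 16 h, 37 C/5% CO2. ONE-Glo luminescence; decrease = antagonist.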

[7] = qHTS assay to identify small molecule agonists of the AP-1 signaling pathway - cell viability counter screen (AID 1159525); also: nearly all actives have a fitted effect of over 55% in size
Summary of the method: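 Same-well cytotoxicity counter screen of the Tox21 10K library in ME-180 cells. The readout is ATP-dependent luminescence after 5 h compound treatment. Data are normalised to DMSO and tetra n-octyl ammonium bromide controls.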

[8] = qHTS assay to identify small molecule agonists of the AP-1 signaling pathway (AID 1159526); also: potency is read from the fitted curve at half-maximal effect; as to activation: % is scaled to controls: 0 for no effect and ±100 for the full control effect
[9] = target: Retinoic acid receptor RXR-alpha (Homo sapiens) (UniProt P19793); experiment: qHTS assay to identify small molecule agonists of the RXR signaling pathway (AID 1159527); also: nearly all actives have a fitted effect of over 35% in size; also: potency is read from the fitted curve at half-maximal effect; as to activation: % is scaled to controls: 0 for no effect and ±100 for the full control effect
Summary of the method: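 Read-out: beta-lactamase FRET ratio (405 nm excitation, 460 and 530 nm emission) after 2 hr substrate loading at room temperature. Cells were RXR-alpha-UAS-bla HEK 293T treated with compounds for 16 hr in 2% charcoal-stripped FBS medium.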

[10] = qHTS assay to identify small molecule agonists of the vitamin D receptor (VDR) signaling pathway - cell viability counter screen (AID 743224; active = well fitted curve in the direction sought with a large enough effect in the repeat runs; an effect the other way counts as inactive or inconclusive)
Summary of the method: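 Cells: VDR-bla, 2,000/well, settled 4 h. Treatment: compounds in DMSO, 16 h, 37C/5% CO2. Readout: CellTiter-Glo luminescence after 30 min RT.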

Chain of Retinoic acid receptor RXR-alpha (Homo sapiens) (P19793 whole entry, looked up): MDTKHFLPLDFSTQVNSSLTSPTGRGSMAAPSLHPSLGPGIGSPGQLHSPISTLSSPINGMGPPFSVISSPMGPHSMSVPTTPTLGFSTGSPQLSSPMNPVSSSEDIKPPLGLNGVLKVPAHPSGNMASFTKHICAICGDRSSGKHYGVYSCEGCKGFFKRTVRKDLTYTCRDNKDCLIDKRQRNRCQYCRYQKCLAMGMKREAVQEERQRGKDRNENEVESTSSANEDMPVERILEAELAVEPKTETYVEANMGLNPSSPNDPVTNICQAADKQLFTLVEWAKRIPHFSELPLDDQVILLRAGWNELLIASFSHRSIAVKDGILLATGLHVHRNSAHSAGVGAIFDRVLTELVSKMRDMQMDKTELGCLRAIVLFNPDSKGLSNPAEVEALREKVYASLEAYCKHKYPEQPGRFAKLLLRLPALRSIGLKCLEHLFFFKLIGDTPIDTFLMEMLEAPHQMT

CNC(=O)c1c(I)c(NC(C)=O)c(I)c(C(=O)O)c1I
inactive: outcome [1] | outcome [2] | Potency [3] | outcome [4] | outcome [5] | outcome [6] | outcome [7] | Potency [8] | Potency [9]

O=S(=O)(O)c1cc(I)c(O)c2ncccc12
inactive: outcome [1] | outcome [2] | Potency [3] | outcome [4] | outcome [5] | outcome [6] | outcome [7] | Potency [8] | Potency [9]

CNC(C)=O
inactive: outcome [1] | outcome [2] | Potency [3] | outcome [4] | outcome [5] | outcome [6] | outcome [7] | Potency [8] | Potency [9]

O=C(O)CCCCCCCCCC(=O)O
inactive: outcome [1] | outcome [2] | Potency [3] | outcome [4] | outcome [5] | outcome [6] | outcome [7] | Potency [8] | Potency [9]

O=C(O)/C=C(\CC(=O)O)C(=O)O
inactive: outcome [1] | outcome [2] | Potency [3] | outcome [4] | outcome [5] | outcome [6] | outcome [7] | Potency [8] | Potency [9]

NNC(=O)OCc1ccccc1
inactive: outcome [10] | outcome [1] | outcome [2] | Potency [3] | outcome [4] | outcome [5] | outcome [6] | outcome [7] | Potency [8] | Potency [9]

CC(=O)c1ccc(O)c(C(N)=O)c1
inactive: outcome [1] | outcome [2] | Potency [3] | outcome [4] | outcome [5] | outcome [6] | outcome [7] | Potency [8] | Potency [9]

CCCCCCCCCCCCCCCC/C=C/C1CC(=O)OC1=O (centres undefined)
inactive: outcome [1] | outcome [2] | Potency [3] | outcome [4] | outcome [5] | outcome [6] | outcome [7] | Potency [9]
active: Potency [8] 16.9 µM

Cc1ccccc1OCC(=O)O
inactive: outcome [1] | outcome [2] | Potency [3] | outcome [4] | outcome [5] | outcome [6] | outcome [7] | Potency [8] | Potency [9]

CC(C)(O)CCCC1=CCC(C=O)CC1 (centres undefined)
inactive: outcome [10] | outcome [1] | outcome [2] | Potency [3] | outcome [4] | outcome [5] | outcome [6] | outcome [7] | Potency [8] | Potency [9]

CCCCC(CC)CCC(CC(C)C)OS(=O)(=O)O (centres undefined)
inactive: outcome [10] | outcome [1] | outcome [2] | Potency [3] | outcome [4] | outcome [5] | outcome [6] | outcome [7] | Potency [8] | Potency [9]

CC(=O)/C=C/C=C1/C2CCC(C2)C1(C)C (centres undefined)
inactive: outcome [1] | outcome [2] | Potency [3] | outcome [4] | outcome [5] | outcome [6] | outcome [7] | Potency [8] | Potency [9]

N=C(N)N
inactive: outcome [1] | outcome [2] | Potency [3] | outcome [4] | outcome [5] | outcome [6] | outcome [7] | Potency [8] | Potency [9]

CC(=O)Oc1ccc(C(C)=O)cc1
inactive: outcome [1] | outcome [2] | Potency [3] | outcome [4] | outcome [5] | outcome [6] | outcome [7] | Potency [8] | Potency [9]

CC(C)(Sc1cc(C(C)(C)C)c(O)c(C(C)(C)C)c1)Sc1cc(C(C)(C)C)c(O)c(C(C)(C)C)c1
inactive: outcome [10] | outcome [1] | outcome [2] | Potency [3] | outcome [4] | outcome [5] | outcome [6] | outcome [7] | Potency [8] | Potency [9]

CCCCCCCCCCCCCCCCN(C)C
inactive: viability change, negative = cytotoxic [1] -0.156% [at 6.95 µM] | activity, negative = cytotoxic [2] -0.303% [at 6.95 µM] | activation [3] 0.0292% [at 6.95 µM] | activity change, negative = cytotoxicity [4] -14.5% [at 6.95 µM] | activity, negative = cytotoxicity [5] 7.06% [at 8.39 µM] | activity change, negative = inhibition [6] 0.397% [at 8.39 µM] | viability change, negative = cytotoxic [7] 0.637% [at 6.97 µM] | activation [8] -6.44% [at 6.97 µM] | activation [9] 8.03% [at 6.98 µM]

CCCC(=O)OC
inactive: outcome [1] | outcome [2] | Potency [3] | outcome [4] | outcome [5] | outcome [6] | outcome [7] | Potency [8] | Potency [9]

CCCC(C)C(O)CC (centres undefined)
inactive: outcome [1] | outcome [2] | Potency [3] | outcome [4] | outcome [5] | outcome [6] | outcome [7] | Potency [8] | Potency [9]

CCCCCCCCCCCCCCBr
inactive: outcome [10] | outcome [1] | outcome [2] | Potency [3] | outcome [4] | outcome [5] | outcome [6] | outcome [7] | Potency [8] | Potency [9]

Cc1cc(N)no1
inactive: outcome [1] | outcome [2] | Potency [3] | outcome [4] | outcome [5] | outcome [6] | outcome [7] | Potency [8] | Potency [9]

CC(=O)SC[C@@H](C)C(=O)N1CCC[C@H]1C(=O)N[C@@H](Cc1ccccc1)C(=O)O
inactive: outcome [1] | outcome [2] | Potency [3] | outcome [4] | outcome [5] | outcome [6] | outcome [7] | Potency [8] | Potency [9]

CCCCCCCCCCCC(C)=O
inactive: outcome [1] | outcome [2] | Potency [3] | outcome [4] | outcome [5] | outcome [6] | outcome [7] | Potency [8] | Potency [9]

C=CCOC(=O)CCCCCCCC
inactive: outcome [1] | outcome [2] | Potency [3] | outcome [4] | outcome [5] | outcome [6] | outcome [7] | Potency [8]
active: Potency [9] 17.5 µM

CCCCc1ccc(Cl)cc1
inactive: outcome [1] | outcome [2] | Potency [3] | outcome [4] | outcome [5] | outcome [6] | outcome [7] | Potency [8] | Potency [9]

Cc1ccc(N)nc1
inactive: outcome [1] | outcome [2] | Potency [3] | outcome [4] | outcome [5] | outcome [6] | outcome [7] | Potency [8] | Potency [9]

NC(=O)CC[C@@H](N)C(=O)O
inactive: outcome [1] | outcome [2] | Potency [3] | outcome [4] | outcome [5] | outcome [6] | outcome [7] | Potency [8] | Potency [9]
